GSTO1 inh: counter-screen for RBBP9 inhibitors: inhibitors of human GSTO1; P78417; recombinant GSTO1, activity-based probe fluorescence polarization; inhibition, % at 5.96 µM; hit rate 1.1% among 300,000;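 active = inhibition above the campaign mean inhibition plus 3 SD, cut at about 35% in these data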;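 note: 0% = GSTO1-1 with DMSO and 100% = wells lacking GSTO1-1 enzyme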
PAD4 FP inh: blocks human protein arginine deiminase 4; Q9UM07; recombinant PAD4, RCA probe fluorescence polarization; inhibition, % at 6.36 µM; hit rate 0.41% among 330,000; AID 485272;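 active = percent inhibition above a cutoff equal to the mean of all tested compounds plus 3 SD, cut at about 15% in these data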;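 note: 0% = PAD4 with RCA probe and DMSO and 100% = probe without PAD4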
Fam108B inh: counter-screen for RBBP9 inhibitors: inhibitors of mouse Fam108B; recombinant Fam108B, FP-Rh probe fluorescence polarization; inhibition, % at 9.51 µM; hit rate 0.33% among 300,000; AID 1947;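 active = inhibition above the screen mean inhibition plus 3 SD, computed separately per campaign, cut at about 18% in these data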;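 note: inhibitors lower polarization as less probe binds the enzyme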
PME-1 inh: PME-1 (human) inhibition | hit rate 0.53% among 320,000 | recombinant PME-1, FP-Rh probe fluorescence polarization | inhibition, % at 5.9 µM;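 active = inhibition above the campaign mean of all compounds plus 3 SD, cut at about 26% in these data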;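 note: competitive labeling of PME-1 active site by serine hydrolase directed probe; 0% = PME-1 with DMSO and 100% = wells lacking PME-1 enzyme; inhibitors block probe labeling so polarization falls and inhibition rises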
Target sequence (Q9Y570 whole entry, looked up): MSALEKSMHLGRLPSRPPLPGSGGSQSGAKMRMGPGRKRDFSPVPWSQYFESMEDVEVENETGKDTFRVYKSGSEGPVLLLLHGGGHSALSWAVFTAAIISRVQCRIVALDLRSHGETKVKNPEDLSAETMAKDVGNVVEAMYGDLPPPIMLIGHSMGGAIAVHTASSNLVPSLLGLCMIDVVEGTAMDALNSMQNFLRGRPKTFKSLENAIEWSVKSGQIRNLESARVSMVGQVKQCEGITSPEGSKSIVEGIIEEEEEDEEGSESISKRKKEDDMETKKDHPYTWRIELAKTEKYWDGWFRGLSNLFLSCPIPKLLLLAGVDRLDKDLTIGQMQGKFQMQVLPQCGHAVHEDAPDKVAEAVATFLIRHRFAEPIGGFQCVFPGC
LYPLA1 inh: LYPLA1 (human) inhibition in PME1 counter-screen. O75608. recombinant LYPLA1, FP-Rh probe fluorescence polarization. inhibition, % at 5.9 µM. hit rate 0.16% among 320,000. AID 2174;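 active = inhibition above the mean of all tested compounds plus 3 SD, set per campaign, cut at about 14% in these data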;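 note: inhibitors block serine hydrolase probe labeling of LYPLA1 so polarization falls; 0% = enzyme with DMSO and 100% = wells lacking LYPLA1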
LYPLA2 inh: LYPLA2 (human) inhibition in PME1 counter-screen; hit rate 0.38% among 320,000; O95372; inhibition, % at 5.9 µM; recombinant LYPLA2, FP-Rh probe fluorescence polarization;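 active = inhibition above the screen-wide mean plus 3 SD, limit set per campaign, cut at about 26% in these data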;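 note: 0% = LYPLA2 with DMSO and 100% = wells lacking LYPLA2 enzyme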
LYPLA1 conf: counter-screen for PME1 inhibitors: confirmation of human LYPLA1 inhibitors; hit rate 69% among 480; shares compounds with LYPLA1 inh; inhibition, % at 5.9 µM; recombinant LYPLA1, FP-Rh probe fluorescence polarization;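 active = mean inhibition across replicates above the hit cutoff set in the primary screen, cut at about 15% in these data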;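 note: loss of FP-Rh probe labeling of LYPLA1 seen as lower polarization; 0% = LYPLA1 with DMSO and 100% = wells lacking LYPLA1 enzyme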
* hit, by the source's call; nt = no result given. Shown are actives, neighbours in structure and some others; about 1.8% of the full set was active somewhere.

SMILES	GSTO1 inh	PAD4 FP inh	Fam108B inh	PME-1 inh	LYPLA1 inh	LYPLA2 inh	LYPLA1 conf
COc1cc(/C=N\NC(=O)c2ccc(Cn3cc(Br)c([N+](=O)[O-])n3)o2)cc(OC)c1O	-1	2	13	7	16*	-2	10
CCOC(=O)c1c(C)[nH]c(C(=O)OCC(=O)Nc2sc(C(=O)N(C)C)c(C)c2C(=O)OCC)c1C	8	-3	-1	5	47*	6	74*
CCN(CC)S(=O)(=O)c1cccc(NC(=O)COC(=O)C2CC3C=CC2C3)c1 (stereo unspecified)	2	4	11	1	30*	13	28*
CCOC(=O)c1c(NC(=O)CSc2ncnc3ccccc23)sc(C(C)=O)c1C	-6	10	-1	4	16*	5	8
CCN(c1ccccc1)S(=O)(=O)c1ccc(OC)c(NC(=O)CN(C)C)c1	-3	0	0	1	15*	4	7
COC(=O)CCCC(=O)N1CCCC(C(=O)c2ccc(-c3ccccc3)cc2)C1 (stereo unspecified)	2	2	7	-3	21*	3	29*
Cc1ccc(NC(=O)COC(=O)C2CC3C=CC2C3)cc1S(=O)(=O)N1CCCCC1 (stereo unspecified)	0	1	-2	5	20*	6	33*
COc1ccc(CCNC(=O)CN(CCc2ccccc2)S(C)(=O)=O)cc1OC	-4	2	-3	0	22*	2	3
O=C1CCCC(=O)N1c1ccc(F)cc1	0	-3	1	-7	-2	5	nt
O=C(c1cc(COc2ccc(F)cc2Cl)on1)N1CCCCCC1	-1	-5	1	-1	3	7	nt
COc1ccccc1-c1nnc(SCC(=O)NNC(=O)c2ccccc2F)n1C	nt	2	nt	-5	24*	7	4
O=C1CCCN1CCCNc1ncnc2sccc12	9	-5	-1	-2	-6	-6	nt
CC1CN(Cc2cc(=O)oc3cc(O)c(Cl)cc23)CC(C)O1 (stereo unspecified)	4	-4	6	3	16*	20	42*
O=c1ccc2ccc(Oc3ccc([N+](=O)[O-])cc3[N+](=O)[O-])cc2o1	5	4	2	42*	40*	58*	40*
COc1cccc(OCc2cc(C(=O)N3CCN(c4ccccc4OC)CC3)no2)c1	-4	4	-1	-1	5	11	nt
O=C(c1ccco1)N1CCN(C(=S)Nc2ccc(F)cc2)CC1	-5	-1	2	-5	-8	4	nt
COc1ccc(NC(=O)C2CCC(CNc3c(N4CCC(C)CC4)c(=O)c3=O)CC2)cc1OC (stereo unspecified)	-7	-4	0	0	24*	6	26*
Cc1ccc(N/C=C2\C(=O)C3(C)CCC2C3(C)C)cc1C (stereo unspecified)	11	-9	1	3	0	-1	nt
Cc1onc(-c2ccccc2)c1-c1nnc(CN2CCN(S(=O)(=O)c3ccccc3F)CC2)o1	nt	-6	nt	2	-4	-3	nt
CC(C)c1ccc(NC(=O)CN2C(=O)NC3(CCCCCCC3)C2=O)cc1	nt	4	nt	nt	nt	nt	nt
CC(=O)Oc1ccc(C(=O)Cc2ccc3ccccc3n2)c(O)c1C	-4	-5	3	-2	-1	4	nt
CC(C)(C)OC(=O)N1CCC(CC2CC(c3ccccc3)=NO2)(C(=O)NCc2ccccc2)CC1 (stereo unspecified)	6	0	-1	5	0	3	nt
CC1(OC(=O)c2cnc3ccccc3n2)C(=O)C=C2C=C(C3CC3)OC=C2C1=O (stereo unspecified)	43*	38*	48*	66*	58*	76*	27*
N#Cc1ccccc1S(=O)(=O)N1CCN(C(=O)[C@H](Cc2ccccc2)NC(=O)c2ccco2)CC1	nt	4	nt	4	-6	-2	nt
COc1ccc(-c2c(-c3cc(OC)cc(OC)c3)n(C)c3ccc(-c4ccc(N(C)C)nc4)cc23)cc1	nt	0	nt	11	3	2	nt
O=C(c1ccc(-c2ccccc2)c(F)c1)C1CCCN(C(=O)c2cncs2)C1 (stereo unspecified)	3	-1	3	7	32*	22	52*

Screening data: PubChem BioAssay, The Scripps Research Institute Molecular Screening Center
